In all, about 360,000 compounds went through this assay and about 16,000 (4.4%) were called active. Where a call stands in place of a potency, no number is given. About 9% were inconclusive and are not listed. The sample holds actives, similar compounds and a random draw of the others, so the mix is not that of the screen. Calls follow the shape of the dose curve; as a rule, active = well fitted inhibition curve with a large enough effect; inconclusive = small, poorly fitted or top-dose-only effect; inactive = no such curve, though single readings can be large or run the other way.
Potency is read from the fitted curve at half-maximal effect.

Bromodomain adjacent to zinc finger domain protein 2B (Homo sapiens), sequence (Q9UIF8 whole entry, looked up, the tested form may be a part): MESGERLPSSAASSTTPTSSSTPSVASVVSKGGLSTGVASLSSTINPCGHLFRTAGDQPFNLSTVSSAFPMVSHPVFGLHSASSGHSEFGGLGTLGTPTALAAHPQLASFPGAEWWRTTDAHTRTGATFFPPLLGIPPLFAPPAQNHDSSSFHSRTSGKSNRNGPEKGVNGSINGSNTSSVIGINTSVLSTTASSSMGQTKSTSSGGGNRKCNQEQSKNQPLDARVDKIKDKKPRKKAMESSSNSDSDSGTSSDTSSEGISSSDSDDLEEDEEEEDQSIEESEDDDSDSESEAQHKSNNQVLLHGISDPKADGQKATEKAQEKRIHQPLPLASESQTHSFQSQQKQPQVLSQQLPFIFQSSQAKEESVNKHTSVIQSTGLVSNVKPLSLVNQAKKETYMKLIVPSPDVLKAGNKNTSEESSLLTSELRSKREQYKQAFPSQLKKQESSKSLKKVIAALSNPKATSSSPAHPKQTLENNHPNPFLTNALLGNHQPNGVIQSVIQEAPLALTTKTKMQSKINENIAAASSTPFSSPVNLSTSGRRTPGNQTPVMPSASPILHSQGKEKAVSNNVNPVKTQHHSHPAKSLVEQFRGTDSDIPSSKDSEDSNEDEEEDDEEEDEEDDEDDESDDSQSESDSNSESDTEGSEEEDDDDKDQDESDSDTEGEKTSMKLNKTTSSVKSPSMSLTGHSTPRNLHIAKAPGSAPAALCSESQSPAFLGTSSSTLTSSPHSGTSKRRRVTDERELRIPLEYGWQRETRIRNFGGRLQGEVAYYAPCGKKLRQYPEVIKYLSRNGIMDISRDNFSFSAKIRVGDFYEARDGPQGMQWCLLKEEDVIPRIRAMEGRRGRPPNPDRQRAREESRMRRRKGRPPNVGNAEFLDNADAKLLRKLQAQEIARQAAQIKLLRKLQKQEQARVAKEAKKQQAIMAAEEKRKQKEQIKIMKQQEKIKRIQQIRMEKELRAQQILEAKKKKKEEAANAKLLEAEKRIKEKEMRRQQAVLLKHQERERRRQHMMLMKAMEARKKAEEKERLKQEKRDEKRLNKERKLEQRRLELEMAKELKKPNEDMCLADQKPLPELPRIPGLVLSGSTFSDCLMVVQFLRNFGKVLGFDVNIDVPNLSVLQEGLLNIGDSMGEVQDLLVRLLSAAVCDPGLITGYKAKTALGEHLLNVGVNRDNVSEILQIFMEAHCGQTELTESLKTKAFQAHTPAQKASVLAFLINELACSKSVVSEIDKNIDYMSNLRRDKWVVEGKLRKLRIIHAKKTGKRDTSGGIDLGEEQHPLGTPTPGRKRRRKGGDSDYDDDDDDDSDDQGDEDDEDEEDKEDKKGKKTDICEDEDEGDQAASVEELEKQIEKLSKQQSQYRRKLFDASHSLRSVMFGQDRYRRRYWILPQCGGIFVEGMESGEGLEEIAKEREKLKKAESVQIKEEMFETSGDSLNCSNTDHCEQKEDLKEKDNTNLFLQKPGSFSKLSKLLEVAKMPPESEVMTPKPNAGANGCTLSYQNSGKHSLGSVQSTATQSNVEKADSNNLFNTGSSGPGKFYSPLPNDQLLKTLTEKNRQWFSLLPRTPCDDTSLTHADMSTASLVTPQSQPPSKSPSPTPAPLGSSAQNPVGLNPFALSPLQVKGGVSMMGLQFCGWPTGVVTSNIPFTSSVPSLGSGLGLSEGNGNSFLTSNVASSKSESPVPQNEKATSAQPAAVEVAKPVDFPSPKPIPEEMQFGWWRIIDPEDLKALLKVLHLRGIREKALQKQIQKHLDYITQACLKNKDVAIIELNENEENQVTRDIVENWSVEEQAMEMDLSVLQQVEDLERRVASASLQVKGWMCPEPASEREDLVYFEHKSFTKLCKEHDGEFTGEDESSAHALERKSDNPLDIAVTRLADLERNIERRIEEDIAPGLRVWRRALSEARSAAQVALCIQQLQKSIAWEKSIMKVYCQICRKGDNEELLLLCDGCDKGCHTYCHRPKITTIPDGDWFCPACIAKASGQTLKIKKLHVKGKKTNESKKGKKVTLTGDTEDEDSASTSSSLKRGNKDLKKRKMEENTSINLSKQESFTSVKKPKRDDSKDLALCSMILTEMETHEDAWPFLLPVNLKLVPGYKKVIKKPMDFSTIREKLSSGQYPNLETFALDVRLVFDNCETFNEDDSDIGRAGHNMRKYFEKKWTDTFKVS

The target of this experiment is Bromodomain adjacent to zinc finger domain protein 2B (Homo sapiens) (UniProt Q9UIF8). The experiment in a line: qHTS Assay for Inhibitors of BAZ2B. Also: nearly all actives have a fitted effect of over 60% in size. The conditions noted are these: AlphaScreen BAZ2B-H3K14Ac peptide displacement; series mostly up to 114 µM. A digest of the protocol:
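AlphaScreen displacement of biotin-H3(5-23)K14Ac peptide (50 nM final) from BAZ2B (50 nM final) in PBS pH 7.4, 0.01% Tween-20; complex preformed 30 min RT, then compounds (top 110 uM) 30 min RT, beads 20 min dark.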
A general note: In qHTS, concentration-response curves come from the screen itself.
With `CCOC(=O)c1ccc(NC2=CC(c3ccc(OCC)cc3)N(c3ccc(C(=O)OCC)cc3)C2=O)cc1` (stereo not given), the Potency result was “inactive”.
To `CCc1ccc(N2C(=O)CN(S(=O)(=O)CC)CC2(C)C(=O)NC2CCCCC2)cc1` (stereo not given) belongs “inactive”; to `COc1ccc(S(=O)(=O)NCc2ccc(C(=O)N(C)Cc3ccco3)cc2)cc1`, “inactive”.
To `CSc1ncccc1C(=O)N1CCCC(CCC(=O)NCc2ccccc2F)C1` (stereo not given) belongs “inactive”.
As to `Cc1ccc2c(=O)cc(C(=O)Nc3sc4c(c3C(=O)NCc3cccnc3)CCCC4)oc2c1`, the Potency result was “inactive”.
To `CCOC(=O)c1c(C)[nH]c(C)c1S(=O)(=O)N1CCC(C(=O)Nc2ccc(C)c(Cl)c2)CC1` belongs “inactive”; to `Cc1cc(C(=O)CSc2nc(N)cc(=O)[nH]2)c(C)n1Cc1ccco1`, “inactive”.
Take `Cn1c(=O)c2c(nc(SCC(=O)Nc3ccc(F)cc3)n2Cc2ccc(Cl)cc2)n(C)c1=O`: the Potency result is “inactive”.
The same measure for `CCOC(=O)C1CCN(C(c2ccc(F)cc2)c2sc3nc(-c4ccco4)nn3c2O)CC1` (stereo not given): “inactive”.
The same measure for `CCC(=C/c1sc2ccc3ccccc3c2[n+]1C)/C=C1\Sc2ccc3ccccc3c2N1C`: 50.1 µM (active); for `Nc1ccc(C(=O)Nc2ccccc2N)cc1`: “inactive”; for `COc1ccc(Nc2nc(=O)[nH]nc2C)cc1`: “inactive”.
Turning to `O=C(CC(c1cccs1)N1Cc2ccccc2C1=O)Nc1ccc(F)c(F)c1` (stereo not given), the Potency entry was “inactive”.
To `O=C(O)C1CCN(c2ccc([N+](=O)[O-])cc2[N+](=O)[O-])CC1` belongs 56.2 µM (active); to `Cc1nn(-c2ccc([N+](=O)[O-])cc2)c(N)c1-c1ccccc1`, 70.8 µM (active); to `Cc1ccc(COC(=O)CN2C(=O)NC3(CCCC3)C2=O)cc1`, “inactive”.
To `CCC(C(=O)Nc1cc(OC)ccc1OC)n1c(=O)c(C(F)(F)F)nc2ccccc21` (stereo not given) belongs “inactive”; to `COc1ccccc1N1CCN(C(=O)C2CCN(S(=O)(=O)c3c(C)noc3/C=C/c3ccc(C)cc3)CC2)CC1`, “inactive”; to `CCCS(=O)(=O)c1c(Nc2ccccc2C)sc(C(=O)c2ccccc2)c1N`, “inactive”.
To `COc1ccc(N2CCN(C(=O)/C(C#N)=C/c3ccccc3)CC2)cc1` belongs 50.1 µM (active).
In the case of `Cc1c(CNC(C)c2ccccc2)c(C(=O)O)c(C)n1Cc1c(F)cccc1Cl` (stereo not given), the Potency result is “inactive”.
For `O=C(c1ccc(S(=O)(=O)N2CCOCC2)cc1)N1CCN(c2ccccc2)CC1`, the Potency result was “inactive”.
For `COc1ccc(/C=C2\SC(=S)N(CC(=O)NNC(=O)c3ccncc3)C2=O)cc1`, the Potency result is “inactive”.
To `CCc1ccccc1NC(=O)c1ccc2nc(CCc3ccccc3)oc2c1` belongs “inactive”.
To `CCc1ccc(S(=O)(=O)Nc2cc3c(C(=O)OCc4ccccc4)c(C)oc3c3ccccc23)cc1` belongs “inactive”; to `O=C(C1=C(O)C(=O)N(Cc2ccccc2)C1c1ccco1)c1ccco1` (stereo not given), “inactive”; to `CCOc1ccc(C2C(=O)N(C3CCCCC3)CC(=O)N2CCC2=CCCCC2)cc1OC` (stereo not given), “inactive”.
The same measure for `O=C(Nc1ccccc1)c1nnsc1S(=O)(=O)c1ccc(Cl)cc1`: 44.7 µM (active); for `CC(=O)c1ccc(NC(=O)CSc2c(C(C)C)cnc3c2c(=O)n(C)c(=O)n3C)cc1`: “inactive”; for `O=c1cc(CSc2ncn[nH]2)[nH]c2ccc(F)cc12`: “inactive”.
Regarding `CC(C)(C)n1c(=O)[nH]c2c(c1=O)CCC2`, the Potency result is “inactive”.
With `NC(=O)CCN1CCN(S(=O)(=O)/C=C/c2ccccc2)CC1`, the Potency result was “inactive”.
In the case of `COCCNC(=S)N1CCN(C)CC1`, the Potency was 39.8 µM (active).
Turning to `COc1cccc(CNCCSc2nnnn2C)c1OCc1ccccc1Cl`, the Potency result is “inactive”.
The same measure for `CCCCN(C)CCNC(=O)CSCc1ccc(C)cc1`: 50.1 µM (active).
On to `COc1ccccc1C(c1nnnn1CC1CCCO1)N1CCN(c2ccccc2)CC1` (stereo not given), for which the Potency was 56.2 µM (active).
Turning to `COc1cccc(NC(=O)c2ccc3nc(CCc4ccccc4)oc3c2)c1`, the Potency entry is “inactive”.
To `Cc1cccc(C(=O)OCC(=O)Nc2ccc(F)cc2)c1` belongs “inactive”.
To `COc1cccc(C(=O)NCc2ccc3c(c2)CCN3C(=O)c2ccncc2)c1` belongs “inactive”.
For `CCC1(C)CC(=O)c2c(ccc3oc(C(=O)Nc4ccc(C(C)=O)cc4)c(C)c23)O1` (stereo not given), the Potency entry was “inactive”.
The same measure for `CCOc1ccc(S(=O)(=O)NCCCn2ccnc2)cc1NC(C)=O`: “inactive”; for `COC(=O)c1c(NC(=O)c2c(Cl)cnn2C)sc(C)c1C`: “inactive”; for `Nc1ccc(S(=O)(=O)NC(=O)c2ccccc2)cc1`: “inactive”.
To `COc1ccccc1OCC(O)CN1CCOCC1` (stereo not given) belongs “inactive”; to `Clc1cccc(N=C2NN=C(c3ccc4c(c3)OCCO4)CS2)c1`, “inactive”.
As to `Cc1ccc(NC(=S)Nc2ncccc2C)c(C)c1`, the Potency is 44.7 µM (active).
Take `CC(C)(C)C1CCc2c(sc(NC(=O)c3ccccc3F)c2C(=O)N2CCCCC2)C1` (stereo not given): the Potency entry is “inactive”.
The same measure for `O=C(Nc1ccc(NC(=O)c2ccccc2F)cc1)c1ccccc1F`: “inactive”; for `COc1ccc(NC(=O)COCc2cc(-c3ccco3)on2)cc1`: “inactive”.
As to `CSc1c(SCc2ccccc2)cnn(Cc2ccccc2)c1=O`, the Potency entry is “inactive”.
`C/C(=N\NC(N)=S)c1cccnc1`: the Potency result was “inactive”.
The same measure for `Cc1c(CCC(=O)O)c(=O)oc2cc(OCc3ccc(Br)cc3)ccc12`: “inactive”; for `CCOc1cccc(CC(=O)N2CCc3c([nH]c4ccccc34)C2c2ccc(OC)cc2)c1OCC` (stereo not given): “inactive”; for `Cc1nnc(SCC(=O)Nn2cnnc2)s1`: “inactive”.
In the case of `CCOC(=O)c1c(C)n(S(=O)(=O)c2ccc(C)cc2C)c2ccc(NS(=O)(=O)c3ccc(C)cc3C)cc12`, the Potency result was “inactive”.
Consider `COC(=O)c1ccc(/C=N/NC(=O)C(=O)N2CCCCCC2)cc1`, for which the Potency result is “inactive”.
For `Cc1cc(C)cc(NC(=O)CSc2nc3nccnc3c(=O)n2CCc2c[nH]c3ccccc23)c1`, the Potency entry is “inactive”.
To `O=C(c1ccc2ccccc2n1)N1CCN(c2ccccc2Cl)CC1` belongs 50.1 µM (active); to `CN(C)S(=O)(=O)c1cccc(-c2nn(-c3ccccc3)cc2/C=C2\SC(=S)N(CC(=O)O)C2=O)c1`, 50.1 µM (active).
The same measure for `O=C(N/N=C/c1ccccn1)c1cccc(NC(=O)c2ccc(Cl)cc2)c1`: “inactive”; for `COc1ccc(CCNc2nc(-c3ccc(F)cc3)cc(C(F)(F)F)n2)cc1OC`: “inactive”; for `Cc1cc(-c2ccccc2)n2nc(-c3ccccc3)cc2n1`: “inactive”.
Take `O=S(=O)(c1ccc(F)cc1)N1CCN(Cc2ccccc2C(F)(F)F)CC1`: the Potency is 28.2 µM (active).
To `O=c1cc2nc(-c3ccccc3)nc(SCCOc3ccc(Cl)cc3)n2[nH]1` belongs 50.1 µM (active); to `CCC(CC)C(=O)N1CCc2cc(OC)c(OC)cc2C1COc1ccc(F)cc1` (stereo not given), “inactive”; to `Cc1c(NC(=O)C(C)(C)C)cccc1-c1nc2ccccc2s1`, “inactive”.
To `CCc1ccc(Sc2cc(C(=O)NCCCOC(C)C)c3ccccc3n2)cc1` belongs “inactive”.
The same measure for `Cc1cccc2c(=O)cc(CSc3ccccc3NC(=O)C(C)C)[nH]c12`: “inactive”; for `COc1ccc(N2CCN(C(=O)c3ccc4c(Cl)c5c(nc4c3)CCCC5)CC2)cc1`: “inactive”; for `CCOc1ccc(Nc2nc(Cl)nc(N3CCN(c4ccc(OC)cc4)CC3)n2)cc1`: 8.91 µM (active).
For `Cc1cccc(NC(=O)c2ccc3nc(C(C)C)oc3c2)c1C`, the Potency result is “inactive”.
To `CSc1ccc(C2C(C(=O)Nc3ccccc3)=C(C)Nc3nc4ccccc4n32)cc1` (stereo not given) belongs “inactive”.
To `CN(C)c1ccc(N/C=C/C(=O)C(F)(F)F)cc1` belongs 28.2 µM (active); to `N#Cc1nc(-c2ccc(OCc3ccccc3)cc2)oc1NCCCN1CCOCC1`, 50.1 µM (active).
The same measure for `O=C(CCc1nc(CN2CCN(S(=O)(=O)c3ccc(Br)cc3)CC2)no1)N1CCCCC1`: “inactive”; for `Cc1ccc(C)c(N2CCN(C(=O)Cn3ncc4c(=O)oc5ccc(C)cc5c43)CC2)c1`: “inactive”; for `Cc1ccc(-c2ccc(CCC(=O)O)n2-c2ccc(C(N)=O)cc2)cc1`: “inactive”.
`C#CCOCCOCCOCCNc1nc(N2CCN(C(=O)[C@H](CCC(=O)O)n3cc(C(N)CO)nn3)CC2)nc(N2CCN(C(=O)[C@H](CCCCN)n3cc(C(N)CC(C)C)nn3)CC2)n1` (stereo not given in full): the Potency is 44.7 µM (active).
To `CC1=CC(C)(C)N(C(=O)CSc2nnc(-c3ccccc3)o2)c2ccc(C)cc21` belongs “inactive”; to `Cc1cn(C)c(CC(=O)NCc2ccc(Cl)cc2)c1C(=O)O`, “inactive”.
The same measure for `Cc1cc(C)cc(NC(c2nnc(-c3cccc(F)c3)o2)c2ccc(F)cc2Cl)c1` (stereo not given): “inactive”; for `COc1ccc(N2CCN(C(=O)c3ccc(N4CCCCS4(=O)=O)cc3)CC2)cc1`: 50.1 µM (active).
The same measure for `COc1cccc(NC(=O)C2C(c3ccccc3)C2(Cl)Cl)c1` (stereo not given): “inactive”; for `COc1ccc(CCNC(=O)c2nn(C)c3c2CSc2ccccc2-3)cc1OC`: “inactive”; for `CCN(Cc1ccccc1)Cc1c(O)ccc2c(=O)c(-c3ccc(Cl)cc3Cl)coc12`: “inactive”.
Take `O=S(=O)(c1ccc2nc(NCc3ccccc3Cl)ccc2c1)N1CCCCC1`: the Potency entry was “inactive”.
Regarding `COc1ccc(NC(=O)c2sc3nc[nH]c(=O)c3c2C)cc1`, the Potency result is “inactive”.
To `COc1ccc(-n2c(SCC(=O)Nc3ccc(Cl)c(C)c3)nc3n[nH]c(C)c3c2=N)cc1` belongs “inactive”.
The same measure for `O=C(Cn1c(=O)n(Cc2ccccc2)c(=O)c2sc3ccccc3c21)Nc1ccccc1F`: “inactive”; for `Cc1cc(C)c(NC(=O)CN2CCCCCC2)c(C)c1`: “inactive”.
For the compound `Cc1ccc(OCCCC(=O)N2CCOCC2)c(C)c1`, the Potency result was “inactive”.
Consider `CCCn1c(NCc2ccccc2F)nc2ccccc21`, for which the Potency result is “inactive”.
The same measure for `CCS(=O)(=O)c1nc(S(=O)(=O)c2ccc(C)cc2)c(NCc2ccc(Cl)cc2)s1`: “inactive”.
In the case of `Cc1ccc(NC(=O)c2nc[nH]c2C(=O)N[C@@H](CCCCNC(=O)OC(C)(C)C)C(=O)OC(C)(C)C)cc1`, the Potency result was “inactive”.
With `COc1ccc(-c2noc(-c3ccc(N4CCN(c5ccccc5)CC4)c([N+](=O)[O-])c3)n2)cc1OC`, the Potency entry was “inactive”.
The same measure for `CCc1ccccc1NC(=O)N1CCN(C(=O)c2nsc3ccccc23)CC1`: “inactive”; for `OC(C#CCN1CCOCC1)(c1ccccc1)C1CCCCC1` (stereo not given): “inactive”.
The same measure for `CCOC(=O)c1cc2c(=O)n3ccccc3nc2n(CC2CCCO2)c1=NC(=O)c1ccccc1F` (stereo not given): “inactive”; for `O=C(CSc1nnc(-c2ccccc2F)o1)Nc1cccc(C(F)(F)F)c1`: “inactive”; for `CC(CNC(=O)c1nnc(Cc2cccc(F)c2)o1)c1ccccc1` (stereo not given): “inactive”.

Source of the values: PubChem BioAssay AID504333 (National Center for Advancing Translational Sciences (NCATS), 2011).
